This passage reports growth inhibition results from PubChem BioAssay (NCI).

Compounds without any hit were thinned out: in the full panel of roughly 79,000, 15% have a hit. Calls of active or inactive are those of the source. Rule as the data show it: active = growth inhibition above about 70%; inactive = the rest.

A short description of one assay: NCI Yeast Anticancer Drug Screen. Data for the cln2 rad14 strain (AID 165).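 Also: 0% = growth equal to vehicle treated cultures.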 Particulars: S. cerevisiae cln2 rad14 strain, at 50.0 µM (retest, dose inferred, filed as 5.0), active compounds read high. The method in brief: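 The screen exposed genetically defined yeast (cln2 rad14) to test compounds and scored growth inhibition relative to vehicle-treated controls.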
`O=C(OC1C2CCC2C2CC21)c1ccc([N+](=O)[O-])cc1[N+](=O)[O-]` (stereo not drawn): the growth inhibition was 99% (active).

For `N#CCc1nc2c(s1)C(=O)c1ccccc1C2=O`, the growth inhibition was 98% (active).

For the compound `CC1=C(C(=S)Nc2ccc(Cl)c(C(=O)OC(C)C)c2)SCCO1`, the growth inhibition was 64% (inactive).

Take `O=C1C(Cl)=C(c2ccc([N+](=O)[O-])cc2)C(=O)c2c(O)cccc21`: the growth inhibition is 97% (active).

`CCOc1ccc2nc(C)cc(C)c2c1`: the growth inhibition was 2% (inactive).

As for `CN(C)CC(O)c1cc(-c2ccc(Cl)cc2)nc2c(Cl)cc(Cl)cc12` (stereo not drawn), the growth inhibition is 97% (active).

Turning to `CCCC(=S)N1CCOCC1`, the growth inhibition is -4% (inactive).

Take `C/C(=C/CC1CCC2C3=CCC4CC(O)CCC4(C)C3CCC12C)C(C)C(C)C` (stereo not drawn): the growth inhibition was 69% (inactive).

On to `NCC(O)CSc1ccc(Cl)c(Cl)c1` (stereo not drawn), for which the growth inhibition is 9% (inactive).

As to `CCCCCCCCC(=O)NCCCNCCCNC(=O)CCCCCCCC`, the growth inhibition is -22% (inactive).

On to `O=C1c2ccc(O)cc2C(=O)c2c1ccc(O)c2O`, for which the growth inhibition was 73% (active).

On to `Clc1nc(Cl)c(Cl)c(-c2ccccc2)n1`, for which the growth inhibition is 73% (active).

Regarding `Cc1ccc(-c2c(C#N)c(-c3ccc(Cl)cc3)c(C#N)c(=O)n2NS(=O)(=O)c2ccccc2)cc1`, the growth inhibition is 60% (inactive).

Regarding `CC(CCC(=O)O)(c1cc(Br)c(O)c(Br)c1)c1cc(Br)c(O)c(Br)c1`, the growth inhibition was 75% (active).

Turning to `N#CC(C(=O)CCCC(=O)Nc1ccc(Cl)cc1)c1ccccc1Cl` (stereo not drawn), the growth inhibition is 1% (inactive).

With `Cc1ccc(S(=O)(=O)S/C(=N\c2ccccn2)Nc2ccccn2)cc1`, the growth inhibition was 16% (inactive).

`NC(=O)C1CCCN1C(=O)C1CCCN(Cc2cc(CN3CCCC(C(=O)N4CCCC4C(N)=O)C3)cc(CN3CCCC(C(=O)N4CCCC4C(N)=O)C3)c2)C1` (stereo not drawn): the growth inhibition was 3% (inactive).

Take `O=C(/C=C\c1cccc2ccccc12)c1ccccn1`: the growth inhibition was 97% (active).

On to `COC(=O)c1cccc2c1C(=O)c1ccccc1-2`, for which the growth inhibition was -19% (inactive).

As for `Cn1c(=S)c2[nH]c(SCCN3CCCCC3)nc2n(C)c1=O`, the growth inhibition was 28% (inactive).

With `CN(C)CCCSc1c2ccccc2nc2cccc([N+](=O)[O-])c12`, the growth inhibition is 18% (inactive).

Regarding `CCCCCCCCN(CCCCCCCC)CC(O)c1cc(-c2ccc(Cl)cc2)nc2c(Cl)cccc12` (stereo not drawn), the growth inhibition is -13% (inactive).

In the case of `CCCCCCCCCCCCS`, the growth inhibition was 1% (inactive).

For `COC(=O)c1nc(=S)[nH]c(C(=O)OC)c1C(=O)c1ccc([N+](=O)[O-])cc1`, the growth inhibition is 70% (active).

With `Cc1[nH]c2ccccc2c1C1=CC2(C)Nc3ccccc3C2C(C)(C)C1` (stereo not drawn), the growth inhibition is -4% (inactive).

With `CCCCCCCCN(CCCCCCCC)CC(O)c1cc(-c2ccc(OC)cc2)nc2cc(Cl)ccc12` (stereo not drawn), the growth inhibition was 76% (active).

As to `O=C(CC(C[N+](=O)[O-])c1ccc2c(c1)OCO2)c1ccccc1` (stereo not drawn), the growth inhibition was 16% (inactive).

On to `CN(C)CCN(C)CCC(=O)/C=C/c1ccccc1`, for which the growth inhibition was 99% (active).

Consider `NC(N)=NC(N)=Nc1ccc(-c2ccccc2)cc1`, for which the growth inhibition is 93% (active).

Regarding `O=[N+]([O-])c1ccccc1NCCO`, the growth inhibition is 4% (inactive).

Take `Cn1c2c(c3ccccc31)CCN(CCN1CCN(c3cccc(Cl)c3)CC1)C2=O`: the growth inhibition is 15% (inactive).

With `CC(=O)Oc1c2c(c(C)c3ccccc13)C(=O)c1cccnc1C2=O`, the growth inhibition is 0% (inactive).

`O=C(/C(=C/c1ccc2c(c1)OCO2)c1ccccc1)c1ccc(OCCN2CCCC2)cc1`: the growth inhibition was -8% (inactive).

`O=C1C(=O)c2cc(Cl)ccc2-c2ccc(Cl)cc21`: the growth inhibition was 94% (active).

On to `C/C(=N/NC(=O)Nc1ccc(N=Nc2ccccc2)cc1)c1cccnc1`, for which the growth inhibition was -51% (inactive).

Regarding `CC(Cl)C(=O)Nc1cc2ccccc2oc1=O` (stereo not drawn), the growth inhibition is -1% (inactive).

With `CC(C)c1ccc2c(c1)CCC1C(C)(CN)CCCC21C` (stereo not drawn), the growth inhibition is 99% (active).

`CN(NC1OC(=O)c2ccccc21)c1ccc(C(F)(F)F)cc1[N+](=O)[O-]` (stereo not drawn): the growth inhibition was 31% (inactive).

`CCCC(CC)c1c(O)c(O)c(C(CC)CCC)c(C(CC)CCC)c1C(CC)CCC` (stereo not drawn): the growth inhibition is 72% (active).

Staying with this assay, now noted: S. cerevisiae cln2 rad14 strain, at 50.0 µM, active compounds read high.
Consider `O=C(OC1C2CCC2C2CC21)c1ccc([N+](=O)[O-])cc1[N+](=O)[O-]` (stereo not drawn), for which the growth inhibition was 39.5% (inactive).

Take `N#CCc1nc2c(s1)C(=O)c1ccccc1C2=O`: the growth inhibition is 35.2% (inactive).

In the case of `CC1=C(C(=S)Nc2ccc(Cl)c(C(=O)OC(C)C)c2)SCCO1`, the growth inhibition was 47.4% (inactive).

In the case of `O=C1C(Cl)=C(c2ccc([N+](=O)[O-])cc2)C(=O)c2c(O)cccc21`, the growth inhibition is 90% (active).

On to `CCOc1ccc2nc(C)cc(C)c2c1`, for which the growth inhibition is 34.5% (inactive).

Take `CN(C)CC(O)c1cc(-c2ccc(Cl)cc2)nc2c(Cl)cc(Cl)cc12` (stereo not drawn): the growth inhibition is 99.3% (active).

Consider `CCCC(=S)N1CCOCC1`, for which the growth inhibition is 33.2% (inactive).

For `C/C(=C/CC1CCC2C3=CCC4CC(O)CCC4(C)C3CCC12C)C(C)C(C)C` (stereo not drawn), the growth inhibition was 81.5% (active).

For the compound `NCC(O)CSc1ccc(Cl)c(Cl)c1` (stereo not drawn), the growth inhibition is 74.8% (active).

Regarding `CCCCCCCCC(=O)NCCCNCCCNC(=O)CCCCCCCC`, the growth inhibition was 92.2% (active).

For `O=C1c2ccc(O)cc2C(=O)c2c1ccc(O)c2O`, the growth inhibition was 41.3% (inactive).

With `Clc1nc(Cl)c(Cl)c(-c2ccccc2)n1`, the growth inhibition is 84.8% (active).

As to `Cc1ccc(-c2c(C#N)c(-c3ccc(Cl)cc3)c(C#N)c(=O)n2NS(=O)(=O)c2ccccc2)cc1`, the growth inhibition is 63.6% (inactive).

Consider `CC(CCC(=O)O)(c1cc(Br)c(O)c(Br)c1)c1cc(Br)c(O)c(Br)c1`, for which the growth inhibition is 92.4% (active).

For the compound `N#CC(C(=O)CCCC(=O)Nc1ccc(Cl)cc1)c1ccccc1Cl` (stereo not drawn), the growth inhibition was 93.9% (active).

Regarding `Cc1ccc(S(=O)(=O)S/C(=N\c2ccccn2)Nc2ccccn2)cc1`, the growth inhibition is 3% (inactive).

Take `NC(=O)C1CCCN1C(=O)C1CCCN(Cc2cc(CN3CCCC(C(=O)N4CCCC4C(N)=O)C3)cc(CN3CCCC(C(=O)N4CCCC4C(N)=O)C3)c2)C1` (stereo not drawn): the growth inhibition is 16.9% (inactive).

Regarding `O=C(/C=C\c1cccc2ccccc12)c1ccccn1`, the growth inhibition is 87.2% (active).

Regarding `COC(=O)c1cccc2c1C(=O)c1ccccc1-2`, the growth inhibition is 71.2% (active).

For the compound `Cn1c(=S)c2[nH]c(SCCN3CCCCC3)nc2n(C)c1=O`, the growth inhibition is 54.5% (inactive).

With `CN(C)CCCSc1c2ccccc2nc2cccc([N+](=O)[O-])c12`, the growth inhibition is -47.8% (inactive).

Regarding `CCCCCCCCN(CCCCCCCC)CC(O)c1cc(-c2ccc(Cl)cc2)nc2c(Cl)cccc12` (stereo not drawn), the growth inhibition was 45.4% (inactive).

For `CCCCCCCCCCCCS`, the growth inhibition is 43.3% (inactive).

For the compound `COC(=O)c1nc(=S)[nH]c(C(=O)OC)c1C(=O)c1ccc([N+](=O)[O-])cc1`, the growth inhibition is 31.1% (inactive).

Take `Cc1[nH]c2ccccc2c1C1=CC2(C)Nc3ccccc3C2C(C)(C)C1` (stereo not drawn): the growth inhibition was 93.5% (active).

As for `CCCCCCCCN(CCCCCCCC)CC(O)c1cc(-c2ccc(OC)cc2)nc2cc(Cl)ccc12` (stereo not drawn), the growth inhibition is 84% (active).

As to `O=C(CC(C[N+](=O)[O-])c1ccc2c(c1)OCO2)c1ccccc1` (stereo not drawn), the growth inhibition was 4.65% (inactive).

Regarding `CN(C)CCN(C)CCC(=O)/C=C/c1ccccc1`, the growth inhibition is 96% (active).

For the compound `NC(N)=NC(N)=Nc1ccc(-c2ccccc2)cc1`, the growth inhibition was 7.8% (inactive).

For the compound `O=[N+]([O-])c1ccccc1NCCO`, the growth inhibition is 28.8% (inactive).

For `Cn1c2c(c3ccccc31)CCN(CCN1CCN(c3cccc(Cl)c3)CC1)C2=O`, the growth inhibition is 91.3% (active).

For the compound `CC(=O)Oc1c2c(c(C)c3ccccc13)C(=O)c1cccnc1C2=O`, the growth inhibition was 97.8% (active).

Take `O=C(/C(=C/c1ccc2c(c1)OCO2)c1ccccc1)c1ccc(OCCN2CCCC2)cc1`: the growth inhibition is 12.8% (inactive).

On to `O=C1C(=O)c2cc(Cl)ccc2-c2ccc(Cl)cc21`, for which the growth inhibition is 88.5% (active).

`C/C(=N/NC(=O)Nc1ccc(N=Nc2ccccc2)cc1)c1cccnc1`: the growth inhibition is -1.5% (inactive).

Regarding `CC(Cl)C(=O)Nc1cc2ccccc2oc1=O` (stereo not drawn), the growth inhibition was 0.35% (inactive).

With `CC(C)c1ccc2c(c1)CCC1C(C)(CN)CCCC21C` (stereo not drawn), the growth inhibition is 98.7% (active).

Turning to `CN(NC1OC(=O)c2ccccc21)c1ccc(C(F)(F)F)cc1[N+](=O)[O-]` (stereo not drawn), the growth inhibition is 71.2% (active).

As to `CCCC(CC)c1c(O)c(O)c(C(CC)CCC)c(C(CC)CCC)c1C(CC)CCC` (stereo not drawn), the growth inhibition was 97.7% (active).
